# Data reported in PubChem BioAssay (EPA / NIEHS).
# Where “and” joins values, the source holds several entries; their conditions need not be identical. Equal values may be shown once. Results filed as inconclusive are left out. Some compounds were tested as several samples or in several runs, with calls that do not always agree. Calls of active or inactive are those of the source. The calls were made as follows: active = hit-call score of the fitted dose curve at least 0.9, where 1 is the maximum; inconclusive = response in the unintended direction; inactive = score below 0.9.
# What was measured:
# [1] = target: chimpanzee Androgen Receptor (AR), AR (gene 747460) (UniProt O97775); experiment: NVS_NR_cAR: NovaScreen (NVS) Nuclear Receptor Binding Assay for chimpanzee Androgen Receptor (AR) (AID 2283346);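 also: radioligand displacement from AR measured by scintillation counting in a cell-free assay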
# Method in brief: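 Cell-free radioligand displacement using receptor protein extracted from Sf9/Sf21 cells; bound radioligand measured by scintillation counting 72 hours after chemical dosing. Loss of signal versus DMSO baseline indicates binding; primary screen single-concentration in duplicate at 25 uM, actives followed in concentration series.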
# [2] = target: Estrogen receptor (Homo sapiens) (UniProt P03372); experiment: NVS_NR_hER: NovaScreen (NVS) Nuclear Receptor Binding Assay for human Estrogen Receptor (ER) (AID 2283348)
# Method in brief: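 Radiodetection of ligand displacement in a lysate-based, cell-free format using MCF7 extracts, read at 18 hours. Duplicate 25 uM primary testing, then concentration series for actives.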
# [3] = target: Estrogen receptor (Homo sapiens) (UniProt P03372); experiment: OT_ER_ERaERa_1440: Odyssey Thera (OT) 24-hour HEK293T Protein-Complementation Assay for Estrogen Receptor-alpha/-alpha Homodimer (AID 2283349);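 also: hits raise fluorescence above DMSO for agonists and antagonists alike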
# Method in brief: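 Stably transfected HEK293T; ERα LBD homodimer PCA. 24 h dosing, fluorescence intensity read, gain-of-signal vs DMSO.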
# [4] = target: Estrogen receptor (Homo sapiens) (UniProt P03372); experiment: OT_ER_ERaERa_0480: Odyssey Thera (OT) 8-hour HEK293T Protein-Complementation Assay for Estrogen Receptor-alpha/-alpha Homodimer (AID 2283351);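 also: rise in fluorescence from reassembled reporter fragments on ERα LBD homodimer in nucleus or whole cell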
# Method in brief: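 Read-out: fluorescence intensity rise relative to DMSO, nuclear for agonists, nuclear plus cytoplasmic for antagonists. Construct is the ERα LBD (aa 310-547) homodimer fragment-complementation pair, stably expressed in HEK293T; exposure 8 h.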
# [5] = target: Estrogen receptor (Homo sapiens) + Estrogen receptor beta (Homo sapiens) (UniProt P03372+Q92731); experiment: OT_ER_ERaERb_0480: Odyssey Thera (OT) 8-hour HEK293T Protein-Complementation Assay for Estrogen Receptor-alpha/-beta Heterodimer (AID 2283352)
# Method in brief: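 Compound added to HEK293T cells carrying split-reporter-tagged ER-alpha and ER-beta LBDs, incubated 8 hours, then imaged by laser scanning cytometer. Signal rise in nucleus, or nucleus and cytoplasm, over vehicle was fitted in the positive direction.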
# [6] = tested on: guinea pig Histamine Receptor (H2), gene 100729734; experiment: NVS_GPCR_gH2: NovaScreen (NVS) G Protein-Coupled Receptor Assay for guinea pig Histamine Receptor (H2) (AID 2283342)
# Procedure: NVS_GPCR_gH2 is a biochemical, single-readout assay that uses extracted gene-proteins from Guinea pig striatal membranes in a tissue-based cell-free assay. Measurements were taken 1 hour after chemical dosing in a 96-well plate.NVS_GPCR_gH2 is one of one assay component(s) measured or calculated from the NVS_GPCR_gH2 assay. It is designed to make measurements of radioligand binding, a form of binding reporter, as detected with scintillation counting signals by Filter-based radiodetection technology.Data from the assay component NVS_GPCR_gH2 was analyzed into 1 assay endpoint. This assay endpoint, NVS_GPCR_gH2, was analyzed in the positive analysis fitting direction relative to DMSO as the negative control and baseline of activity. Using a type of binding reporter, loss-of-signal activity can be used to understand changes in the binding as they relate to the gene Hrh2. Furthermore, this assay endpoint can be referred to as a primary readout, because the performed assay has only produced 1 assay endpoint. To generalize the intended target to other relatable targets, this assay endpoint is annotated to the gpcr intended target family, where the subfamily is rhodopsin-like receptor.
# (§1) Binding assays used specific radioligands (tritiated, iodinated) with non-radioactive competitive displacement ligands in agonist or antagonist protocols (as indicated) and various reference compounds and inhibitors to titrate specific binding to receptors and transporters. Most enzyme assays (CYPs, kinases, phosphatases, proteases, HDACs) used recombinant protein and specific substrates (fluorescence mostly, some colorimetric and radioactive) and inhibitors, followed by a biochemical separation of substrate and product. All assays for the biochemical HTS were initially run in duplicate at a single concentration (10 uM for CYP450 assays and 25 uM for all others). Assay-chemical combinations meeting a pre-defined threshold (e.g., 30% inhibition and other criteria defined below) were then run in singleton concentration-response format with maximum concentration of 20 uM for CYPs and 50 uM for all others. Each assay was run with positive and negative controls, and concurrent controls on every plate. The follow-up (secondary) screen tested active chemical-pairs in concentration series, as well as a few additional assays not tested in the primary screen, some selected negative inactives, and several cases re-run in the concentration series for confirmatory purposes.
# [7] = tested on: NCBI gene 100848466; experiment: NVS_NR_bPR: NovaScreen (NVS) Nuclear Receptor Binding Assay for bovine Progextron Receptor (PR) (AID 2283343);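 as to AC50: actives lower bound radioligand signal below DMSO meaning displacement of the label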
# Procedure: NVS_NR_bPR is a biochemical, single-readout assay that uses extracted gene-proteins from Bovine uterine membranes in a tissue-based cell-free assay. Measurements were taken 18 hours after chemical dosing in a 96-well plate.NVS_NR_bPR is one of one assay component(s) measured or calculated from the NVS_NR_bPR assay. It is designed to make measurements of radioligand binding, a form of binding reporter, as detected with scintillation counting signals by Lysate-based radiodetection technology.Data from the assay component NVS_NR_bPR was analyzed into 1 assay endpoint. This assay endpoint, NVS_NR_bPR, was analyzed in the positive analysis fitting direction relative to DMSO as the negative control and baseline of activity. Using a type of binding reporter, loss-of-signal activity can be used to understand changes in the binding as they relate to the gene PGR. Furthermore, this assay endpoint can be referred to as a primary readout, because the performed assay has only produced 1 assay endpoint. To generalize the intended target to other relatable targets, this assay endpoint is annotated to the nuclear receptor intended target family, where the subfamily is steroidal.
# as §1, with “Assay-chemical combinations meeting a pre-defined threshold (e.g., 30% inhibition and other criteria defined below) were then run in singleton concentration-response format with maximum concentration of 20 uM for CYPs and 50 uM for all others.” left out
# [8] = target: Bile acid receptor (Homo sapiens) (UniProt Q96RI1); experiment: NVS_NR_hFXR_Agonist: NovaScreen (NVS) Nuclear Receptor Binding Assay for human Farnesoid X Receptor Agonism (FXR) (AID 2283347)
# Method in brief: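 Agonist-mode FXR assay read by time-resolved FRET 1 h after compound addition, using isolated human receptor protein without cells. Duplicate 25 uM single-point primary screen, concentration series for confirmed actives; DMSO as baseline.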
# [9] = target: human Constitutive Androstane Receptor (CAR), NR1I3 (gene 9970) (UniProt Q14994); experiment: NVS_NR_hCAR_Antagonist: NovaScreen (NVS) Nuclear Receptor Binding Assay for human Constitutive Androstane Receptor Antagonism (CAR) (AID 2283344)
# Method in brief: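 Single 25 uM duplicate primary screen, with concentration-series follow-up on actives. Cell-free binding format run in antagonist mode, TR-FRET signal taken 1 h post-dose; activity is signal loss relative to DMSO.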
# [10] = target: rat Glycine Receptor, Strychnine-sensitive (GlyRStrySens), Glra1 (gene 25674) (UniProt P07727); experiment: NVS_LGIC_rGlyRStrySens: NovaScreen (NVS) Ligand-Gated Ion Channel Assay for rat Glycine Receptor, Strychnine-sensitive (GlyRStrySens) (AID 2283341)
# Method in brief: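 Radioligand displacement on rat spinal cord membranes, 1 hr, filter scintillation read-out. Single-concentration duplicate screen at 25 uM; chemicals meeting threshold (e.g., 30% inhibition) rerun in concentration-response up to 50 uM. Loss of binding fitted versus DMSO.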
# Chain of Estrogen receptor (Homo sapiens) (P03372 whole entry, looked up, the tested form may be a part): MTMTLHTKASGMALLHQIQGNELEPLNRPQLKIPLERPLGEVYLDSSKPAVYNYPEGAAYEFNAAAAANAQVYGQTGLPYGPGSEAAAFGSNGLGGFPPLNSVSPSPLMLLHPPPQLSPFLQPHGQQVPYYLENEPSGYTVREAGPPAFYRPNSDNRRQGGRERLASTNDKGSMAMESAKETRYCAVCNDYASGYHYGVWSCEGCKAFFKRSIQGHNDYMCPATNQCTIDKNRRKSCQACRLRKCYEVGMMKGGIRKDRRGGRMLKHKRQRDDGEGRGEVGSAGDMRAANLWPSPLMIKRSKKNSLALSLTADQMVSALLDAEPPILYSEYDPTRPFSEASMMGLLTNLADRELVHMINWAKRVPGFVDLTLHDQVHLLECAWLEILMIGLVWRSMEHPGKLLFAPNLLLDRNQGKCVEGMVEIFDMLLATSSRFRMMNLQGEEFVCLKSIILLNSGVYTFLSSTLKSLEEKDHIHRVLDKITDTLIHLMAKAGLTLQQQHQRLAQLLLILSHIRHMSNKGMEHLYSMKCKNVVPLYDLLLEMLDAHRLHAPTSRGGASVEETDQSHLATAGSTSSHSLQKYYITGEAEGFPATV
# Chain of Estrogen receptor (Homo sapiens) + Estrogen receptor beta (Homo sapiens) (P03372 whole entry, looked up): as the sequence (P03372 whole entry, looked up, the tested form may be a part) above
# Chain of Estrogen receptor (Homo sapiens) + Estrogen receptor beta (Homo sapiens) (Q92731 whole entry, looked up): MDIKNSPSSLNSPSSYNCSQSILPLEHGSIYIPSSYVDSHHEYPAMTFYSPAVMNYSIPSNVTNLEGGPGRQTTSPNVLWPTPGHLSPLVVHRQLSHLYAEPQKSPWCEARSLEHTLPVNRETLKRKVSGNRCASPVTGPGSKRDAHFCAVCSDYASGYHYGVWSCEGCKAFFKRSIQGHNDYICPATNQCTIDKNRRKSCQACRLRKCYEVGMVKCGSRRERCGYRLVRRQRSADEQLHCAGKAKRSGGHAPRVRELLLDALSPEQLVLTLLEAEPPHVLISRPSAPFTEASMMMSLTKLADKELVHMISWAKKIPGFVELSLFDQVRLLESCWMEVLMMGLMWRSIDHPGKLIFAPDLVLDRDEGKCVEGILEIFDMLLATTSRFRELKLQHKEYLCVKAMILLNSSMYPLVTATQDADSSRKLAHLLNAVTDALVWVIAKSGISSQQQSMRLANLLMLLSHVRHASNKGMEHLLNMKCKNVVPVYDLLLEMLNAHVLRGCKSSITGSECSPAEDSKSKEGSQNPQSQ
# Chain of chimpanzee Androgen Receptor (AR), AR (gene 747460) (O97775 whole entry, looked up): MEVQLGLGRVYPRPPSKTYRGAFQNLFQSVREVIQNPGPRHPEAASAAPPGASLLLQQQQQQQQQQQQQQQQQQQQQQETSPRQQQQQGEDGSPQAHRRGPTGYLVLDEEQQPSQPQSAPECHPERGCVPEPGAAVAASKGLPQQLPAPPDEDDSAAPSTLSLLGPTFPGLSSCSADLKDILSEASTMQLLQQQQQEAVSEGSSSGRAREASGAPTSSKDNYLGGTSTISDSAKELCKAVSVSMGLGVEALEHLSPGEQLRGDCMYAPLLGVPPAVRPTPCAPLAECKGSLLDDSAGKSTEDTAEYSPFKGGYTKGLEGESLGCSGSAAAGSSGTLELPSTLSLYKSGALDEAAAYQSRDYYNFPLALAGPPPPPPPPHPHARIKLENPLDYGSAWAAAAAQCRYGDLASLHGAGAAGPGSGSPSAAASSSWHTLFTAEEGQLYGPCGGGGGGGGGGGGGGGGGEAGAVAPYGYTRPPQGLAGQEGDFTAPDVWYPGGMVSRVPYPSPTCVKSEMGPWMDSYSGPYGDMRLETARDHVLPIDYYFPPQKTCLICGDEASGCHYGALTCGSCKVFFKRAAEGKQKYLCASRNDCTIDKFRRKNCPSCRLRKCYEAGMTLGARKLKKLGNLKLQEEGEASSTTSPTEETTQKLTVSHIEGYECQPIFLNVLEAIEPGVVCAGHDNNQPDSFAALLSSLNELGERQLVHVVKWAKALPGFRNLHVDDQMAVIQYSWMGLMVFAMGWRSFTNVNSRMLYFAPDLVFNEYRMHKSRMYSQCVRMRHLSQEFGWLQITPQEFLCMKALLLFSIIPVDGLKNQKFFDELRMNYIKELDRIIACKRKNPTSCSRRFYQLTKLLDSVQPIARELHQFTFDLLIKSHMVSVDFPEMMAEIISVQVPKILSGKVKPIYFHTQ
# Chain of human Constitutive Androstane Receptor (CAR), NR1I3 (gene 9970) (Q14994 whole entry, looked up): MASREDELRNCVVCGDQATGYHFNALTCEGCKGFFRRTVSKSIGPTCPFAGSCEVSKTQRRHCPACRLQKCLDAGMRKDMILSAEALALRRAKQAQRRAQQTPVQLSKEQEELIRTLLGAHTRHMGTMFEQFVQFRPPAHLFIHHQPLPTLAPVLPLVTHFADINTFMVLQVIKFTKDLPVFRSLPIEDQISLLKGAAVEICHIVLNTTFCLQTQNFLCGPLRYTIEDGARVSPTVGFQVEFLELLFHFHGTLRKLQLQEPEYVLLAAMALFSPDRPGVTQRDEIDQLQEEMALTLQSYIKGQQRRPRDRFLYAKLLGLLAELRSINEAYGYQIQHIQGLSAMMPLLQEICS
# Chain of Bile acid receptor (Homo sapiens) (Q96RI1 whole entry, looked up): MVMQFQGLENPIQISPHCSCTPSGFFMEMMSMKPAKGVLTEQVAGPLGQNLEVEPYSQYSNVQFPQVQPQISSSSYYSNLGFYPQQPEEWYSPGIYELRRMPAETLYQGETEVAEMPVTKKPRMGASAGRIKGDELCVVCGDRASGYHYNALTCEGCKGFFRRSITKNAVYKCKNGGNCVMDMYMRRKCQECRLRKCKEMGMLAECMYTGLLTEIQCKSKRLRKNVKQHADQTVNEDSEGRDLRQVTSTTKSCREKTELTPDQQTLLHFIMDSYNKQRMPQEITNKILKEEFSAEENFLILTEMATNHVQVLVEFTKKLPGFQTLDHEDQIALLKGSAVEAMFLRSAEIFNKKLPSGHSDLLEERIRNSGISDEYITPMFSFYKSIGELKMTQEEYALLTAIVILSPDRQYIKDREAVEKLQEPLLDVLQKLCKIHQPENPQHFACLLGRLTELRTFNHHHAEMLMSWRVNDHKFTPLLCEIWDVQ
# Chain of rat Glycine Receptor, Strychnine-sensitive (GlyRStrySens), Glra1 (gene 25674) (P07727 whole entry, looked up): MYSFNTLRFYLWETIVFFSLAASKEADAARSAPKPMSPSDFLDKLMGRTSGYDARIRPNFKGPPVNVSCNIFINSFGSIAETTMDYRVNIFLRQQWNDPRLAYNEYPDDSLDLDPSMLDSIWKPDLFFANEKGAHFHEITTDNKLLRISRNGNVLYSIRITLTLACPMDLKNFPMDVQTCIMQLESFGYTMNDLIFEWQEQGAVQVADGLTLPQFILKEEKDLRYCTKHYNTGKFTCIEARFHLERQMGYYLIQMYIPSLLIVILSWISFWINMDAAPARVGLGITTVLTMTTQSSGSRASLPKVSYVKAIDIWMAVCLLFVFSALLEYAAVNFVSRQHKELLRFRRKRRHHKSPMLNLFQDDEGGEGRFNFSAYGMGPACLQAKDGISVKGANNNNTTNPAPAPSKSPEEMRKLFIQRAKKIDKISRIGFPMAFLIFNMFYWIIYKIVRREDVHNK
smiles,measurement,setting,value
COP(=S)(OC)Oc1ccc(Sc2ccc(OP(=S)(OC)OC)cc2)cc1,outcome,[1],inactive
same,AC50,[2],1.73 µM (active)
same,outcome,[3],inactive
same,outcome,[4],inactive
same,outcome,[5],inactive
CCC[CH2][Sn]([CH2]CCC)([CH2]CCC)[O]C(=O)c1ccccc1,AC50,[1],9.94 µM (active)
same,AC50,[2],2.94 µM (active)
same,outcome,[3],inactive
same,outcome,[4],inactive
C=C(C)C(=O)[O][Sn]([CH2]CCC)([CH2]CCC)[CH2]CCC,AC50,[6],2.23 µM (active)
same,AC50,[7],3.89 µM (active)
same,AC50,[1],12.1 µM (active)
same,outcome,[2],inactive
same,outcome,[3],inactive
same,outcome,[4],inactive
same,outcome,[5],inactive
O=C1C2(Cl)C3(Cl)C4(Cl)C(Cl)(Cl)C5(Cl)C3(Cl)C1(Cl)C5(Cl)C24Cl (stereo not given),outcome,[1],inactive
same,outcome,[8],inactive
CC(C)C1CCC(Cc2ccc(Cl)cc2)C1(O)Cn1cncn1 (stereo not given),AC50,[1],10.3 µM (active)
same,outcome,[2],inactive
same,outcome,[3],inactive
same,outcome,[4],inactive
Oc1ccc(-c2ccccc2)cc1,AC50,[1],4.83 µM (active)
same,outcome,[1],inactive
COc1cc(-c2ccc(N)c(OC)c2)ccc1N,AC50,[1],18.5 µM (active) and 25 µM (active)
Cc1ccccc1N,outcome,[9],inactive
Cl/C=C\C[N+]12CN3CN(CN(C3)C1)C2,AC50,[1],1.43 µM (active)
same,outcome,[3],inactive
same,outcome,[4],inactive
C[C@@H]1C[C@@H]([C@H](O)CC2CC(=O)NC(=O)C2)C(=O)[C@@H](C)C1,outcome,[1],inactive
CCN1CCC2(CC1)COc1cc3c(cc12)N(C(=O)c1ccc(-c2ccc(-c4nnc(C)o4)cc2C)cc1)CC3,AC50,[6],11.6 µM (active)
same,AC50,[1],16.8 µM (active)
same,outcome,[3],inactive
ClCC(Cl)CCl,outcome,[7],inactive
Fc1ccc(C2(Cn3cncn3)OC2c2ccccc2Cl)cc1 (stereo not given),outcome,[1],inactive
same,outcome,[2],inactive
same,AC50,[3],39.5 µM (active)
same,AC50,[4],23.7 µM (active)
same,AC50,[5],12.7 µM (active)
CC(C)(c1ccc(OCC2CO2)cc1)c1ccc(OCC2CO2)cc1 (stereo not given),outcome,[1],inactive
same,AC50,[2],14.2 µM (active)
same,outcome,[3],inactive
same,outcome,[4],inactive
same,outcome,[5],inactive
CCNc1nc(NC(C)(C)C)nc(SC)n1,outcome,[1],inactive
CCC[CH2][Sn]([Cl])([Cl])[Cl],AC50,[1],25 µM (active)
same,outcome,[3],inactive
same,outcome,[4],inactive
O=C(OC1CCCCC1)c1ccccc1C(=O)OC1CCCCC1,outcome,[1],inactive
same,outcome,[2],inactive
same,AC50,[3],23.9 µM (active)
same,AC50,[4],35 µM (active)
CC1(C)CCC(Cc2ccc(Cl)cc2)C1(O)Cn1cncn1 (stereo not given),AC50,[1],6.82 µM (active)
same,outcome,[2],inactive
same,outcome,[3],inactive
same,outcome,[4],inactive
Clc1ccc(C2(Cn3cncn3)CC(Br)CO2)c(Cl)c1 (stereo not given),AC50,[1],7.36 µM (active)
same,outcome,[2],inactive
same,outcome,[3],inactive
same,outcome,[4],inactive
same,outcome,[5],inactive
CC12CC1(C)C(=O)N(c1cc(Cl)cc(Cl)c1)C2=O (stereo not given),outcome,[1],inactive
CCOC(=O)Nc1cccc(OC(=O)Nc2ccccc2)c1,outcome,[1],inactive
same,outcome,[3],inactive
same,outcome,[4],inactive
CCC(=O)C(CC(C)N(C)C)(c1ccccc1)c1ccccc1 (stereo not given),AC50,[10],18.1 µM (active)
same,AC50,[6],4.02 µM (active)
same,outcome,[3],inactive
same,outcome,[4],inactive
same,outcome,[5],inactive
C[C@]12CC[C@H](O)CC1=CC[C@@H]1[C@@H]2CC[C@]2(C)C(=O)CC[C@@H]12,AC50,[1],1.88 µM (active)
N#CCCO,outcome,[1],inactive
C[C@]12CCC(=O)C[C@@H]1CC[C@@H]1[C@@H]2CC[C@]2(C)[C@@H](O)CC[C@@H]12,outcome,[7],inactive
CCCCCCCCCl,outcome,[1],inactive
O=C(O)C(F)(F)C(F)(F)C(F)(F)C(F)(F)C(F)(F)C(F)(F)C(F)(F)C(F)(F)C(F)(F)C(F)(F)F,AC50,[7],23.1 µM (active)
CCN(CC)C(=O)Cl,AC50,[1],2.82 µM (active)
CC(=O)[O][Hg][c]1ccccc1,AC50,[6],11.4 µM (active)
same,AC50,[1],29.1 µM (active)
same,outcome,[2],inactive
same,outcome,[3],inactive
same,outcome,[4],inactive
C1CCC(NC2CCCCC2)CC1,outcome,[3],inactive
same,outcome,[4],inactive
O=C(Cc1ccccc1)c1ccccc1,outcome,[2],inactive
same,outcome,[3],inactive
same,outcome,[4],inactive
COc1ccc(C=O)cc1OC,outcome,[3],inactive
same,outcome,[4],inactive
COP(=O)(OC)O/C(=C\Cl)c1cc(Cl)c(Cl)cc1Cl,outcome,[2],inactive
same,outcome,[3],inactive
same,outcome,[4],inactive
ClC1=C(Cl)[C@]2(Cl)[C@H]3[C@H]([C@H]4C=C[C@H]3C4)[C@@]1(Cl)C2(Cl)Cl,outcome,[2],inactive
COP(=S)(OC)Oc1cc(Cl)c(Br)cc1Cl,outcome,[2],inactive
Cc1ccc(N)cc1Cl,outcome,[1],inactive
same,outcome,[3],inactive
same,outcome,[4],inactive
same,outcome,[5],inactive
O=C(Nc1ccc2[nH]ccc2c1)c1cc2cc(F)ccc2n1Cc1cccc(F)c1,outcome,[2],inactive
same,outcome,[3],inactive
same,outcome,[4],inactive
Clc1ccc(COC(Cn2ccnc2)c2ccc(Cl)cc2Cl)cc1 (stereo not given),AC50,[1],9.28 µM (active)
same,outcome,[3],inactive
same,outcome,[4],inactive
O=C1CCCN1,outcome,[2],inactive
same,outcome,[3],inactive
same,outcome,[4],inactive
COc1cc(OC)nc(NC(=O)NS(=O)(=O)c2ncccc2C(=O)N(C)C)n1,outcome,[1],inactive
same,outcome,[3],inactive
same,outcome,[4],inactive
same,outcome,[5],inactive
